Experimental data: PubChem BioAssay (NCI)
Values joined by “and” are separate entries in the source; they are usually repeats but may differ in a detail not shown here. Identical values can stand only once. The panel holds about 79,000 compounds, 15% with a hit somewhere; the sample as a whole holds those more often. More than one record can exist for a structure, and the calls need not agree. Active and inactive are the calls of the source. Cut-off read from the data, not from the text of the source: active = growth inhibition above about 70%; inactive = the rest. Where a SMILES comes first, the peptide text is derived from it. [ ]: non-standard residue; d: D form. ξ: configuration not given here. ξI = CCC(C)C(N)C(=O)O

How the values were obtained:
[1] = NCI Yeast Anticancer Drug Screen. Data for the rad50 strain (AID 155);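 note: 0% = growth of vehicle-only cultures of the same strain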; details: S. cerevisiae rad50 strain growth inhibition, stronger effect = higher value
In short: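 Compounds were tested on a yeast strain with an engineered DNA damage repair alteration; the reported value is growth inhibition normalised to vehicle treatment.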

[2] = NCI Yeast Anticancer Drug Screen. Data for the cln2 rad14 strain (AID 165);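 note: 0% = growth equal to vehicle treated cultures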; details: S. cerevisiae cln2 rad14 strain, stronger effect = higher value
In short: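 Relative to vehicle controls, growth inhibition of compound-treated cln2 rad14 yeast was recorded.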

[3] = NCI Yeast Anticancer Drug Screen. Data for the bub3 strain (AID 167); details: S. cerevisiae bub3 mutant strain, stronger effect = higher value
In short: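 Growth of a checkpoint-deficient yeast mutant is measured after compound exposure. Values represent inhibition relative to vehicle.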

[4] = NCI Yeast Anticancer Drug Screen. Data for the sgs1 mgt1 strain (AID 161);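 note: 0% = growth of cultures given vehicle only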; details: S. cerevisiae sgs1 mgt1 strain, stronger effect = higher value
In short: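 Growth of a repair-deficient yeast mutant was monitored after compound treatment and expressed as inhibition relative to vehicle-treated cultures.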

[5] = NCI Yeast Anticancer Drug Screen. Data for the mlh1 rad18 strain (AID 175); details: S. cerevisiae mlh1 rad18 strain growth inhibition, stronger effect = higher value
In short: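 Test agents were incubated with a yeast strain of defined genotype (DNA damage repair defect). Inhibition of growth was derived by comparison with vehicle-exposed cultures.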

[6] = NCI Yeast Anticancer Drug Screen. Data for the mec2-1 strain (AID 157); details: S. cerevisiae mec2-1 strain, stronger effect = higher value
In short: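 Readout is yeast growth inhibition, normalised to vehicle-treated controls, in the mec2-1 strain exposed to compound.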

[7] = at 5.0 µM (retest, dose inferred, filed as 0.5)
[8] = at 50.0 µM (retest, dose inferred, filed as 5.0)

SMILES | growth inhibition ([1]; at 50.0 µM) | growth inhibition ([2]; at 50.0 µM) | growth inhibition ([3]; at 50.0 µM) | growth inhibition [1, 7] | growth inhibition [1, 8] | growth inhibition [4, 7] | growth inhibition [4, 8] | growth inhibition ([4]; at 50.0 µM) | growth inhibition [2, 7] | growth inhibition [2, 8] | growth inhibition [3, 7] | growth inhibition [3, 8] | growth inhibition [5, 7] | growth inhibition [5, 8] | growth inhibition ([5]; at 50.0 µM) | growth inhibition ([6]; at 50.0 µM) | growth inhibition [6, 7] | growth inhibition [6, 8]
NCCCC(=O)O | -5.85% (inactive) [middle of 4 runs] | 6.95% (inactive) [middle of 4 runs] | -15.2% (inactive) [middle of 4 runs] | – | – | – | – | – | – | – | – | – | – | – | – | – | – | –
O=C1C(=Cc2c[nH]c3ccccc23)C(=O)c2ccccc21 | -9.1% (inactive) and 69.2% (inactive) | 2.15% (inactive) and 32.4% (inactive) | -15.7% (inactive) and 62.8% (inactive) | 11% (inactive) | 93% (active) | -1% (inactive) | 91% (active) | 0.1% (inactive) and 71.1% (active) | 6% (inactive) | 83% (active) | 3% (inactive) | 95% (active) | -1% (inactive) | 96% (active) | -1.65% (inactive) and 78.5% (active) | – | – | –
CCC(C)C(NC(=O)CN)C(=O)O (stereo unspecified) (H-Gly-[ξI]-OH) | 6.95% (inactive) [middle of 4 runs] | – | – | – | – | – | – | – | – | – | – | – | – | – | -17.8% (inactive) [middle of 4 runs] | -3% (inactive) [middle of 4 runs] | – | –
c1ccc2c(c1)[nH]c1c(N3CCOCC3)nnc(N3CCOCC3)c12 | 35.5% (inactive) | – | 47.1% (inactive) | 2% (inactive) | 1% (inactive) | -2% (inactive) | 0% (inactive) | 77.8% (active) | – | – | 0% (inactive) | -1% (inactive) | -6% (inactive) | -6% (inactive) | 83% (active) | 44% (inactive) | -5% (inactive) | 3% (inactive)
O=C(O)C1CC(O)CN1 (stereo unspecified) | 26.6% (inactive) and 12.2% (inactive) and -2.5% (inactive) | -4.7% (inactive) and 4.45% (inactive) and -18.1% (inactive) | 23.1% (inactive) and 13.8% (inactive) and 2.75% (inactive) | – | – | – | – | 31.4% (inactive) and 15.3% (inactive) and 1.95% (inactive) | – | – | – | – | – | – | 30.6% (inactive) and 13.9% (inactive) and 1.9% (inactive) | -9.75% (inactive) and 11.6% (inactive) and -22.9% (inactive) | – | –
COc1cc(O)c2c(c1)C(=O)c1cc3c(c(O)c1C2=O)C(OC1OC(C)C(OC)C(O)C1OC)C(OC)C(C)(O)C3=O (stereo unspecified) | 98.8% (active) and 90.6% (active) | – | 99% (active) and 90.5% (active) | 81% (active) | 98% (active) | 20% (inactive) | 98% (active) | 99.5% (active) and 92.3% (active) | – | – | -6% (inactive) | 98% (active) | – | – | – | – | – | –
COC(=O)[C@]1(C)CCC[C@]2(C)c3cc(C(C)=O)c(C(C)C)cc3CC[C@@H]12 | 92.5% (active) and -4.55% (inactive) | – | 98.5% (active) and -5.05% (inactive) | -1% (inactive) | -11% (inactive) | -4% (inactive) | -27% (inactive) | 93.5% (active) and -5.45% (inactive) | – | – | 1% (inactive) | 0% (inactive) | -2% (inactive) | 8% (inactive) | 97% (active) and -12.2% (inactive) | 95.5% (active) and -11.9% (inactive) | 7% (inactive) | 10% (inactive)
COC1OC(C(O)CO)C(O)C(O)C1O (stereo unspecified) | – | – | – | – | – | – | – | 12.2% (inactive) [middle of 4 runs] | – | – | – | – | – | – | 25.1% (inactive) [middle of 4 runs] | 13.7% (inactive) [middle of 4 runs] | – | –
O=C(OC1COC(OC(=O)c2ccccc2)C(OC(=O)c2ccccc2)C1OC(=O)c1ccccc1)c1ccccc1 (stereo unspecified) | 20.4% (inactive) [middle of 4 runs] | -21.6% (inactive) [middle of 4 runs] | – | – | – | – | – | 9.5% (inactive) [middle of 4 runs] | – | – | – | – | – | – | -4.1% (inactive) [middle of 4 runs] | -7.1% (inactive) [middle of 4 runs] | – | –
CC(=O)OCC1OC(n2c(=S)n(-c3ccccc3)c(=O)c3ccccc32)C(OC(C)=O)C(OC(C)=O)C1OC(C)=O (stereo unspecified) | 8.65% (inactive) and -2.35% (inactive) | – | 58.9% (inactive) and -30.1% (inactive) | 27% (inactive) | 27% (inactive) | 11% (inactive) | 11% (inactive) | 6.3% (inactive) and -28.1% (inactive) | – | – | 6% (inactive) | 6% (inactive) | 7% (inactive) | 7% (inactive) | 12.2% (inactive) and -0.5% (inactive) | -27.1% (inactive) and 5.4% (inactive) | 14% (inactive) | 14% (inactive)
CCCC1CCC(=C2C(=O)CCC2=O)O1 (stereo unspecified) | -4.75% (inactive) and 90.7% (active) | 0.65% (inactive) and 91.2% (active) | 2.55% (inactive) and 91% (active) | 6% (inactive) | 21% (inactive) | 9% (inactive) | 26% (inactive) | -5.55% (inactive) and 92.7% (active) | -2% (inactive) | 8% (inactive) | 8% (inactive) | 9% (inactive) | 15% (inactive) | 35% (inactive) | -13.1% (inactive) and 90.8% (active) | – | – | –
COC1OC2COC(c3ccccc3)OC2C2OC12 (stereo unspecified) | -7.7% (inactive) [middle of 4 runs] | 3.15% (inactive) [middle of 4 runs] | -4.2% (inactive) [middle of 4 runs] | – | – | – | – | – | – | – | – | – | – | – | -12.8% (inactive) [middle of 4 runs] | -2.5% (inactive) [middle of 4 runs] | – | –
Cc1nc2c(Br)cc(Br)cc2c(=O)n1-c1ccccc1NC1OC(CO)C(O)C(O)C1O (stereo unspecified) | -11.9% (inactive) and 65.8% (inactive) | -54.8% (inactive) and 64.5% (inactive) | -31.3% (inactive) and 74.8% (active) | 9% (inactive) | 41% (inactive) | 7% (inactive) | 25% (inactive) | -5.65% (inactive) and 47.2% (inactive) | 11% (inactive) | 75% (active) | 7% (inactive) | 56% (inactive) | -25% (inactive) | 67% (inactive) | -35.1% (inactive) and 75% (active) | – | – | –
CCCCCCCCCCCCOS(=O)(=O)O | -13.1% (inactive) and 99% (active) and 25.1% (inactive) | 1% (inactive) and 98.4% (active) and 7.2% (inactive) | -29.6% (inactive) and 97% (active) and 23.4% (inactive) | -6% (inactive) | 29% (inactive) | -5% (inactive) | 28% (inactive) | 6.3% (inactive) and 97% (active) and 36.8% (inactive) | 0% (inactive) | 36% (inactive) | -17% (inactive) | -20% (inactive) | -17% (inactive) | 29% (inactive) | -2.05% (inactive) and 98.2% (active) and 55.9% (inactive) | – | – | –
Cc1ccnc2c1c(=O)c1ccccc1n2C | 79.1% (active) | – | 71.6% (active) | 0% (inactive) | 86% (active) | -2% (inactive) | 35% (inactive) | 68.9% (inactive) | – | – | -1% (inactive) | 12% (inactive) | 3% (inactive) | 55% (inactive) | 74.3% (active) | 60.2% (inactive) | 4% (inactive) | 28% (inactive)
NC(CSCc1ccccc1)C(=O)O (stereo unspecified) | – | – | -6% (inactive) [middle of 4 runs] | – | – | – | – | – | – | – | – | – | – | – | 0.9% (inactive) [middle of 4 runs] | – | – | –
OCC(O)C(O)C(O)C(O)CO (stereo unspecified) (tested in a mixture with another compound) | – | – | – | – | – | – | – | 0.35% (inactive) [middle of 6 runs] | – | – | – | – | – | – | 13.2% (inactive) [middle of 6 runs] | – | – | –
CC(C)C(N)C(=O)NC(C(=O)NC(C(=O)O)C(C)C)C(C)C (stereo unspecified) | -1.6% (inactive) [middle of 6 runs] | – | 6.2% (inactive) [middle of 6 runs] | – | – | – | – | 3.35% (inactive) [middle of 6 runs] | – | – | – | – | – | – | – | 6.8% (inactive) [middle of 6 runs] | – | –
OC1CN(Cc2ccccc2)C[C@@H]1O (stereo partly specified) | 23% (inactive) | 59.6% (inactive) | -0.5% (inactive) | 8% (inactive) | 99% (active) | 10% (inactive) | 99% (active) | -4.5% (inactive) | 17% (inactive) | 93% (active) | 11% (inactive) | 99% (active) | 25% (inactive) | 99% (active) | 36.8% (inactive) | – | – | –
COC(=O)[C@]1(C)CCC[C@]2(C)c3ccc(C(C)C)cc3CC[C@@H]12 | -12.8% (inactive) and 98.4% (active) | -19.3% (inactive) and 99% (active) | -31.1% (inactive) and 99.2% (active) | 0% (inactive) | 40% (inactive) | -8% (inactive) | 74% (active) | 13.8% (inactive) and 99% (active) | 0% (inactive) | 41% (inactive) | 1% (inactive) | 43% (inactive) | -1% (inactive) | 66% (inactive) | 10.1% (inactive) and 99% (active) | – | – | –
OCC(O)C(O)C(O)C(O)C(/C=N/Nc1ccccc1)=N/Nc1ccccc1 (stereo unspecified) | – | – | – | -19% (inactive) | 91% (active) | -39% (inactive) | 30% (inactive) | – | 2% (inactive) | 82% (active) | -3% (inactive) | 54% (inactive) | 8% (inactive) | 86% (active) | – | – | -5% (inactive) | 61% (inactive)
COc1cccc2c1C(=O)c1c(O)c3c(c(O)c1C2=O)CC(O)(C(C)=O)CC3OC1CC(N)C(O)C(C)O1 (stereo unspecified) | – | – | – | 25% (inactive) | 40% (inactive) | 20% (inactive) | 29% (inactive) | – | 14% (inactive) | 9% (inactive) | 36% (inactive) | 40% (inactive) | 23% (inactive) | 28% (inactive) | – | – | 12% (inactive) | 21% (inactive)
O=c1cc[nH]cc1 | 7.55% (inactive) and 26.5% (inactive) | – | 12.3% (inactive) and 23.3% (inactive) | 2% (inactive) | 14% (inactive) | -5% (inactive) | 2% (inactive) | 2.3% (inactive) and 16.9% (inactive) | – | – | 1% (inactive) | -6% (inactive) | 0% (inactive) | 6% (inactive) | -7.05% (inactive) and 81.5% (active) | -8.8% (inactive) and 56.6% (inactive) | -3% (inactive) | -7% (inactive)
